Test results reported in PubChem BioAssay AID1159580 (chemical genetic matrix, 2015).
Hit rate of the full screen: of about 5,500 compounds, about 2,000 (36%) were called active. Inconclusive results (about 18%) are left out. Cut-off read from the data, not from the text of the source: active = normalized growth mostly below about 0.91 (no sharp cut-off); inconclusive = no clear call, values can overlap the other calls; inactive = mostly above about 0.92. The list shows a part of the results.

Assay: chemical genetic growth profiling, strain panel (AID 1159580);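 note: tested at 20 µM; growth read once vehicle control cultures reached saturation at 30 °C; 1 = growth at the plate median or of vehicle wells; lower values mean less growth of the strain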
Conditions: growth OD

Measured: normalized growth

COc1ccc(C[C@H]2NC[C@H](O)[C@H]2OC(C)=O)cc1
active: S. cerevisiae deletion strains, locus YNL128W, strain TEP1, hits give low values 0.353 | S. cerevisiae deletion strains, locus YNL153C, strain GIM3, hits give low values 0.62 | S. cerevisiae deletion strains, locus YNL209W, strain ssb2, hits give low values 0.74 | S. cerevisiae deletion strains, locus YNL233W, strain BNI4, hits give low values 0.582 | S. cerevisiae deletion strains, locus YNL248C, strain rpa49, hits give low values 0.745 | S. cerevisiae deletion strains, locus YNL307C, strain MCK1, hits give low values 0.496 | S. cerevisiae deletion strains, locus YNL322C, strain KRE1, hits give low values 0.0901 | S. cerevisiae deletion strains, locus YNR052C, strain pop2, hits give low values 0.448 | S. cerevisiae deletion strains, locus YOL006C, strain TOP1, hits give low values 0.0919 | S. cerevisiae deletion strains, locus YOL012C, strain htz1 2.18 [resistant] | S. cerevisiae deletion strains, locus YOL147C, strain pex11, hits give low values 0.884 | S. cerevisiae deletion strains, locus YOR001W, strain rrp6, hits give low values 0.891 | S. cerevisiae deletion strains, locus YOR061W, strain CKA2, hits give low values 0.624 | S. cerevisiae deletion strains, locus YOR070C, strain gyp1, hits give low values 0.775 | S. cerevisiae deletion strains, locus YOR083W, strain WHI5, hits give low values 0.657 | S. cerevisiae deletion strains, locus YOR106W, strain vam3, hits give low values 0.345 | S. cerevisiae deletion strains, locus YOR136W, strain idh2, hits give low values 0.914 | S. cerevisiae deletion strains, locus YOR184W, strain ser1, hits give low values 0.463 | S. cerevisiae deletion strains, locus YOR265W, strain rbl2, hits give low values 0.851 | S. cerevisiae deletion strains, locus YOR270C, strain vph1, hits give low values 0.354 | S. cerevisiae deletion strains, locus YOR290C, strain snf2, hits give low values 0.763 | S. cerevisiae deletion strains, locus YPL051W, strain arl3, hits give low values 0.738 | S. cerevisiae deletion strains, locus YPL055C, strain LGE1, hits give low values 0.0822 | S. cerevisiae deletion strains, locus YPL241C, strain CIN2, hits give low values 0.652 | S. cerevisiae deletion strains, locus YPR163C, strain tif3, hits give low values 0.718 | S. cerevisiae deletion strains, locus YPR167C, strain met16, hits give low values 0.807 | S. cerevisiae deletion strains, strain wtn01, hits give low values 0.301 | S. cerevisiae strains, strain wild type, hits give low values 0.117
inactive: S. cerevisiae deletion strains, locus YNL071W, strain lat1, hits give low values 0.975 | S. cerevisiae deletion strains, locus YNL183C, strain NPR1, hits give low values 0.97 | S. cerevisiae deletion strains, locus YNL250W, strain rad50, hits give low values 0.986 | S. cerevisiae deletion strains, locus YNL271C, strain bni1, hits give low values 0.995 | S. cerevisiae deletion strains, locus YNL298W, strain CLA4, hits give low values 0.98 | S. cerevisiae deletion strains, locus YNL322C, strain KRE1 (second series), hits give low values 1.01 | S. cerevisiae deletion strains, locus YNR049C, strain mso1, hits give low values 1 | S. cerevisiae deletion strains, locus YOR069W, strain VPS5, hits give low values 0.973 | S. cerevisiae deletion strains, locus YOR080W, strain dia2, hits give low values 0.952 | S. cerevisiae deletion strains, locus YOR144C, strain elg1, hits give low values 1.01 | S. cerevisiae deletion strains, locus YOR231W, strain MKK1, hits give low values 0.954 | S. cerevisiae deletion strains, locus YOR316C, strain cot1, hits give low values 0.993 | S. cerevisiae deletion strains, locus YPL078C, strain atp4, hits give low values 0.919 | S. cerevisiae deletion strains, locus YPL106C, strain sse1, hits give low values 0.873 | S. cerevisiae deletion strains, locus YPL240C, strain hsp82, hits give low values 0.942 | S. cerevisiae deletion strains, locus YPL256C, strain CLN2, hits give low values 0.947 | S. cerevisiae deletion strains, locus YPR119W, strain clb2, hits give low values 1.07 | S. cerevisiae deletion strains, locus YPR141C, strain kar3, hits give low values 0.986
